Sfp inh: Sfp phosphopantetheinyl transferase inhibition; Biochemical Sfp PPTase activity, qHTS; AID 1490; Q9F4F7; 310,000 tested, 3.5% active; Potency, µM, actives largely listed as inhibitors;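 further: the enzyme is Sfp with the accession as filed and its product quenches rhodamine fluorescence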
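Sfp 15 nM + cpd, 15 min RT; start w/ rhodamine-CoA 5 uM, BHQ-2-YbbR 12.5 uM (final); 50 mM Hepes pH 7.6, 10 mM MgCl2, 0.01% NP-40, 0.01% BSA; read 525/598 nm at 0 and 30 min.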
BAZ2B inh: inhibitors of human BAZ2B bromodomain. AlphaScreen BAZ2B-H3K14Ac peptide displacement. Potency, µM (titrated, usually from 114 µM), most hits filed as inhibitors. 360,000 tested, 4.4% active. AID 504333; further: nearly all actives have a fitted effect of over 60% in size
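BAZ2B (50 nM) with biotin-H3(5-23)K14Ac peptide (50 nM) in PBS pH 7.4, 0.01% Tween-20, preformed 30 min, then compound 30 min at room temperature; top concentration 110uM. AlphaScreen streptavidin donor/nickel chelate acceptor beads (10 ug/mL final), 20 min dark, signal read.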
JMJD2A Tudor inh: blocks the human JMJD2A Tudor domain | O75164 | AlphaScreen JMJD2A-Tudor / H3K4me3 peptide binding | Potency, µM (top dose mostly 114 µM), hits mostly inhibitors | 390,000 tested, 4.4% active | AID 504339; further: nearly all actives have a fitted effect of over 50% in size
HP1b binding inh: inhibitors of HP1-beta chromodomain binding to methylated histone tails | AlphaScreen HP1-beta / biotin-H3K9me3 peptide binding | Potency, µM (top dose mostly 114 µM), most hits filed as inhibitors | 390,000 tested, 0.56% active | P83916; further: nearly all actives have a fitted effect of over 70% in size
Target sequence (P83916 whole entry, looked up): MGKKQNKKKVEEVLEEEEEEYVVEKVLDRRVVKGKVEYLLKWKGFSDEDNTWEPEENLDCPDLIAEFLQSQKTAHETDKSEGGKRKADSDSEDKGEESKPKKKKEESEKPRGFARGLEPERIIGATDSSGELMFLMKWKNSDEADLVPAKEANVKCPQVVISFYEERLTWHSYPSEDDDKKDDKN
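Compound inhibition of the preformed complex between 50 nM HP1-beta and 50 nM biotinylated H3K9me3 peptide was read by AlphaScreen. Buffer was PBS pH 7.4 with 0.01% Tween-20. Incubations ran 30 min at room temperature, with 10 ug/mL donor/acceptor beads.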
TDP1 inh: blocks human tyrosyl-DNA phosphodiesterase 1; Q9NUW8; recombinant TDP1, AlphaScreen DNA substrate cleavage; Potency, µM (highest dose often 130 µM), hits mostly inhibitors; 350,000 tested, 0.28% active; AID 485290; further: nearly all actives have a fitted effect of over 40% in size
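Recombinant E. coli-expressed Tdp1 (1 nM) preincubated with compound 15 min at RT, then 5'-biotin/3'-phosphotyrosine-FITC DNA substrate (15 nM) added for 5 min. AlphaScreen beads (10 ug/ml) added, 10 min RT; tyrosine-FITC cleavage read as signal loss.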
G9a block: inhibitors of human histone lysine methyltransferase G9a. Q96KQ7. Potency, µM (doses to about 102 µM), usual class: inhibitors. G9a H3K9 monomethylation, AlphaScreen, 2 h. AID 504332. 350,000 tested, 8.8% active; further: nearly all actives have a fitted effect of over 75% in size
Target sequence (Q96KQ7 913-1193 limits assumed): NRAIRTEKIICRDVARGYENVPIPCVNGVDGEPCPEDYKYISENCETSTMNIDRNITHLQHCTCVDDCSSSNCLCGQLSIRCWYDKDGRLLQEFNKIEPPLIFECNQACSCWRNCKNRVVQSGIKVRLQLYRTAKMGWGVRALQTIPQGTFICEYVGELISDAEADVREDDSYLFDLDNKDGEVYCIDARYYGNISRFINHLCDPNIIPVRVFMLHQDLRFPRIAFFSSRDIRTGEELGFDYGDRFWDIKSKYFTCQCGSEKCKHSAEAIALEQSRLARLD
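G9a (20 nM) was preincubated 15 min with compound, then reacted 2 h at room temperature with 500 nM biotin-H3K9 peptide and 20 µM SAM. Monomethyl-H3K9 detected by AlphaScreen using anti-H3K9me1 antibody.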
Of the large screens only hits and unclear results are named; the others gave an inactive call; ! = repeats disagree. Only some compounds are listed: those with a hit (about 12% of all), similar ones and a draw of the others. The call rests on the fitted dose curve; in most records, active means well fitted curve in the direction sought with a large enough effect; inconclusive means small, poorly fitted or top-dose-only effect, or another doubt; inactive means no such curve, though single readings can be large; an effect the other way counts as inactive or inconclusive.

CCC1(c2ccc(F)cc2)NC(=O)N(CC(=O)Nc2ccc(N3CCCCC3)cc2)C1=O (centres undefined)	BAZ2B inh 45µM, JMJD2A Tudor inh 45µM (no result: Sfp inh)
CCn1c(C)cc(/C=C2/NC(=O)N(CC(=O)Nc3cccc(C)c3)C2=O)c1C	G9a block 44.7µM
O=C(COC(=O)c1cccnc1Cl)Nc1cc(S(=O)(=O)N2CCCCC2)ccc1Cl	G9a block inconclusive
O=C(C1=NN[C@@H]2C(=O)N(c3cccc(F)c3)C(=O)[C@H]12)c1cnccn1	Sfp inh inconclusive, BAZ2B inh 44.7µM, JMJD2A Tudor inh 17.8µM, G9a block 20µM
O=C(NNS(=O)(=O)c1ccccc1[N+](=O)[O-])c1cc2ccccc2cc1O	BAZ2B inh inconclusive, G9a block 1.6µM
CCOC(=O)CNS(=O)(=O)c1ccc(S(=O)(=O)NC2CC2)cc1	none (no result: TDP1 inh)
COc1ccc(NC(=O)COC(=O)c2cccn2C)cc1S(=O)(=O)N1CCCCC1	none (no result: Sfp inh, BAZ2B inh, G9a block)
Cc1cccc(C)c1OCC(N)C(C)C (centres undefined)	BAZ2B inh 71µM, G9a block 3.8µM (no result: Sfp inh)
COc1ccc(Cn2nnnc2C(CC(C)C)N2CCC(C(N)=O)CC2)cc1 (centres undefined)	none (no result: G9a block)
CCOc1ccc(/C=C(\C(=O)O)c2ccc(S(=O)(=O)N3CCCCC3)s2)cc1OC	none (no result: Sfp inh, BAZ2B inh, G9a block)
CCCCn1c(N)c(N(CCOC)C(=O)c2cnccn2)c(=O)[nH]c1=O	none (no result: Sfp inh, TDP1 inh)
CCCN1CCN(C(=S)Nc2ccccc2C(F)(F)F)CC1	G9a block 39.8µM
Cc1ccc(-n2c(C)c(C)c3c(NCCN(C)C)ncnc32)cc1	BAZ2B inh inconclusive, G9a block inconclusive (no result: TDP1 inh)
Cc1[nH]c(=O)[nH]c(=O)c1/C=N/NC(=O)[C@H](C)N	Sfp inh 50µM, BAZ2B inh 50µM, JMJD2A Tudor inh 56µM, G9a block inconclusive
Oc1csc(Cc2nc(-c3ccc(-c4ccccc4)cc3)cs2)n1	none
O=C(NNc1nc(-c2ccc(F)cc2)cs1)c1ccccc1	Sfp inh 50.1µM, HP1b binding inh inconclusive, G9a block 22.4µM
CN1CC(=O)N(CC(=O)NC2CCCCC2)C1=O	none (no result: Sfp inh, BAZ2B inh, G9a block)
COc1ccc(N2CCN(C(=O)Cc3csc(NC(=O)Nc4ccccc4OC)n3)CC2)cc1	BAZ2B inh inconclusive, JMJD2A Tudor inh inconclusive, G9a block 7.94µM (no result: Sfp inh)
CC1=NN(C(N)=S)C(=O)C1N=Nc1ccc(O)cc1 (centres undefined)	Sfp inh 14µM, G9a block inconclusive
C=CCn1c(C)cc(C(=O)CSc2nc3ccccc3[nH]2)c1C	BAZ2B inh inconclusive, JMJD2A Tudor inh inconclusive, G9a block inconclusive
Cc1ccccc1N=CC1=C(O)c2ccccc2C1=O	G9a block 44.7µM
COc1cccc(NC(=O)NC2(C(F)(F)F)Oc3ccccc3O2)c1	JMJD2A Tudor inh 71µM, G9a block 3.5µM
COc1cccc(CN2CCNC(=O)C2CC(=O)NCC2CCOCC2)c1 (centres undefined)	G9a block 50.1µM
COc1ccc(NC2=NCCC(=O)N2Cc2cccs2)cc1	Sfp inh inconclusive, BAZ2B inh inconclusive, G9a block 45µM
CC(C)(C)NC(=O)Cn1nnc(-c2ccc(OCc3c(F)cccc3Cl)cc2)n1	none
CCN(CC)c1ccc(NC(=O)CSc2nc3nc(C)cc(C)c3c(=O)[nH]2)cc1	BAZ2B inh 45µM, JMJD2A Tudor inh 45µM, HP1b binding inh inconclusive, G9a block 40µM (no result: Sfp inh)
COc1cc(OC)c2ccc(=O)oc2c1C(CCN1CCCC1)c1ccc2c(c1)OCO2 (centres undefined)	none
CC1=C(C(=O)OCC2CCCO2)C(c2ccc(F)cc2)NC(=O)N1 (centres undefined)	none (no result: G9a block)
CC(C)N1CCc2c(sc(NC(=O)c3nc4ccccc4s3)c2C(N)=O)C1	JMJD2A Tudor inh inconclusive, G9a block 45µM
O=C(COC(=O)c1cccc2ccccc12)Nc1ncc(C(F)(F)F)cc1Cl	G9a block inconclusive
COCCN(C(=O)c1cc2c(s1)CCC2)c1c(N)n(CC(C)C)c(=O)[nH]c1=O	BAZ2B inh 56.2µM, JMJD2A Tudor inh inconclusive, TDP1 inh inconclusive (no result: Sfp inh)
Clc1cccc(OCCCN2CCCC2)c1Cl	JMJD2A Tudor inh 20µM, HP1b binding inh inconclusive, G9a block inconclusive
COc1cc(/C=N/Nc2cccc3cccnc23)cc(OC)c1O	Sfp inh 50.1µM, BAZ2B inh 28.2µM, JMJD2A Tudor inh inconclusive, HP1b binding inh inconclusive, G9a block 10µM
CC(=O)C1=C(O)C(=O)N(CC#N)C1c1cccs1 (centres undefined)	JMJD2A Tudor inh 79.4µM (no result: TDP1 inh)

Assay outcomes as filed in PubChem.
